About 3,200 (25%) of roughly 13,000 compounds showed an effect of 50% or more. Some of the results follow.
tested on: P. falciparum stage V gametocytes; design: BacTiter-Glo ATP luminescence viability of purified stage V gametocytes in 384-well plates, per cent inhibition versus DMSO; details: 48 h, 5 µM; inhibitor

How did the “% Inhibition” value turn out when `O=C(Nc1ccc2c(c1)CCC2)c1cnc(N2CCN(c3ccncc3)CC2)c(Cl)c1` [TCMDC-134596] was run?
The value was 8.854%.

With `COc1cc(CN2CCC(NC(=O)[C@H](Cc3ccccc3)NC(=O)Nc3ccc(Oc4ccccc4)cc3)C2)ccc1O` (stereo partly drawn) [TCMDC-140500] as the compound, how does the “% Inhibition” value read?
Its value is -15.62%.

How did the “% Inhibition” value turn out when `COc1c(C2CCN(CCCCNC(=O)C=Cc3ccccc3C(F)(F)F)CC2)ccc2c1CCCC2` [TCMDC-135279] was run?
Its value is 85.89%.

For `Cc1ccc(Cc2cnc(CN3CCCCC3)c(O)c2)cc1` [TCMDC-125485], which “% Inhibition” value is on record?
The value was 30.78%.

How did the “% Inhibition” value turn out when `[O-][S+]1c2ccccc2Sc2ccccc21` [TCMDC-124300] was run?
The value was -7.237%.

For `CC(C)COc1ccc(Cl)cc1Cc1ccc(-c2nc3ccc(CCN4CCCC4)cc3[nH]2)o1` [TCMDC-136890], which “% Inhibition” value is on record?
The value was 21.95%.

How did the “% Inhibition” value turn out when `O=C(/C=C/c1ccc(Cl)c(Cl)c1)NCCCCCN1CC[C@H](NC(=O)Nc2ccc(Oc3ccccc3)cc2)C1` [TCMDC-139512] was run?
The value was 98.95%.

For `O=C(NC1CCN(c2ccnc3cc(Cl)ccc23)C1)c1cccc(F)c1` (stereo not drawn) [TCMDC-133656], which “% Inhibition” value is on record?
The value was 0.5042%.

For `N#Cc1ccccc1Sc1ccccc1C(=O)Nc1ccc2ccccc2n1` [TCMDC-125464], which “% Inhibition” value is on record?
Its value is 33.3%.

`CCNc1cc(C(=O)N[C@@H](Cc2ccco2)[C@H](O)CNC2CCCCC2)cc(N2CCCCS2(=O)=O)c1` [TCMDC-135304] was tested. Which “% Inhibition” value did it give?
The value was 34.63%.

For `FC(F)(F)c1cccc(N2CCC(CN3CCC(c4c[nH]c5ccccc45)CC3)CC2)n1` [TCMDC-134280], which “% Inhibition” value is on record?
The value was 19.45%.

`COc1ccc(-c2cccc(NC(=O)c3ccc(Cl)cc3)c2)cc1CN1CCC(O)CC1` [TCMDC-132606] was tested. Which “% Inhibition” value did it give?
The value was -74.32%.

With `N#Cc1ccc(N2CCN(Cc3cccc(-c4ccc(-c5nc6cc(C(F)(F)F)ccc6[nH]5)cc4)c3)CC2)nc1.O=C(O)C(F)(F)F` [TCMDC-133112] as the compound, how does the “% Inhibition” value read?
Its value is -19.5%.

For `Cc1cccc2nc(-c3ccc(-c4ccc(NC(=O)C(C)CN5CCN(C)CC5)cc4)s3)[nH]c12` (stereo not drawn) [TCMDC-137154], which “% Inhibition” value is on record?
The value was -22.77%.

For `CC(C)c1ccc(Nc2nc(NCCc3cnc[nH]3)nc(NCc3ccccc3)n2)cc1` [TCMDC-139741], which “% Inhibition” value is on record?
Its value is -6.505%.

With `Cn1nc(C(=O)N2CCC(c3[nH]ncc3Cc3ccccc3)CC2)c2ccccc2c1=O` [TCMDC-124642] as the compound, how does the “% Inhibition” value read?
The value was 16.79%.

`O=C(N[C@@H](Cc1ccccc1)[C@H](O)CNC1CCCCC1)c1cc(C2CCCC2)cc(N2CCCC2=O)c1` [TCMDC-138869] was tested. Which “% Inhibition” value did it give?
The value was 29.86%.

How did the “% Inhibition” value turn out when `CCCc1c(C(=O)NC2CCC(CN3CCC(c4c[nH]c5ccccc45)CC3)CC2)cnn1-c1c(Cl)cc(Cl)cc1Cl` (stereo not drawn) [TCMDC-140423] was run?
The value was 74.19%.

With `O=C(NC1CCC(CN2CCC(c3c[nH]c4ccccc34)CC2)CC1)c1cc(-c2ccccc2Cl)oc1C(F)(F)F` (stereo not drawn) [TCMDC-140358] as the compound, how does the “% Inhibition” value read?
Its value is 4.446%.

Which “% Inhibition” value does the source give for `COc1cc2c(c(OC)c1OC)C[C@H]1c3c(cc4c(c3-2)OCO4)CCN1C` [TCMDC-138525] here?
The value was -52.76%.

With `CCCc1ccc(NC(=O)c2ccc(CN3CCCN(Cc4ccc(OC)cc4)CC3)cc2)cc1` [TCMDC-136422] as the compound, how does the “% Inhibition” value read?
Its value is 91.61%.

With `CC1(C)N=C(N)N=C(N)N1O` [TCMDC-131576] as the compound, how does the “% Inhibition” value read?
Its value is -2.875%.

Which “% Inhibition” value does the source give for `CCOC(=O)c1[nH]c(-c2cccc(F)c2)nc1N` [TCMDC-131794] here?
Its value is -46.62%.

With `COc1ccccc1C1CCN(C2CCC(NC(=O)/C=C/c3cccc(C(F)(F)F)c3)CC2)CC1` (stereo not drawn) [TCMDC-133555] as the compound, how does the “% Inhibition” value read?
The value was -60.89%.

With `Cc1[nH]c(C)c(-c2ccc(-c3ccccc3F)nc2)c(=O)c1Cl` [TCMDC-135927] as the compound, how does the “% Inhibition” value read?
Its value is 68.96%.

`Cc1cccc2nc(-c3ccc(-c4cccc(CN5CCC(N)C5)c4)s3)[nH]c12.O=C(O)C(F)(F)F` (stereo not drawn) [TCMDC-133873] was tested. Which “% Inhibition” value did it give?
The value was 89.08%.

Which “% Inhibition” value does the source give for `O=C(NC1CCC(N2CCN(c3cccc4[nH]ccc34)CC2)CC1)c1cc2cccnc2[nH]1` (stereo not drawn) [TCMDC-134216] here?
The value was -40.15%.

For `COc1ccc(-c2nc3cccnc3n2CC(=O)Nc2cc(Cl)c(Cl)cc2Cl)c(OC)c1` [TCMDC-135101], which “% Inhibition” value is on record?
Its value is 5.638%.

With `CN1CCN(CC(=O)Nc2ccc(-c3cccc(-c4nc5ccc(F)cc5[nH]4)c3)cc2)CC1` [TCMDC-136973] as the compound, how does the “% Inhibition” value read?
Its value is -61.95%.

Which “% Inhibition” value does the source give for `O=C(NCCN1CCCCC1)c1ccc(CNC(=O)c2ccc(O)c(-c3cccc(C(F)(F)F)c3)c2)cc1` [TCMDC-140817] here?
Its value is 7.187%.

For `C1=C(c2c[nH]c3ccccc23)CCN(Cc2ccccc2)C1` [TCMDC-123457], which “% Inhibition” value is on record?
Its value is -71.35%.

How did the “% Inhibition” value turn out when `COc1cc(C(=O)NC2CCN(Cc3ccccc3)CC2)ccc1-c1nc2c(Cl)cc(C(F)(F)F)cc2[nH]1` [TCMDC-140085] was run?
Its value is -15.98%.

How did the “% Inhibition” value turn out when `COc1c(C2CCN(CCCCNC(=O)c3ccc(-c4ccc(Cl)cc4)c(OCC(N)=O)c3)CC2)ccc2c1CCCC2` [TCMDC-134373] was run?
Its value is 13.03%.

Which “% Inhibition” value does the source give for `COc1ccc(-c2ccc(CNC(=O)c3cccc(C#N)c3)c(F)c2)cc1CN1CCCN(C)CC1` [TCMDC-133367] here?
Its value is 3.232%.

`CN1CCC(NCc2cccc(-c3ccc(S(=O)(=O)NCCN4CCCC4)c(F)c3)c2)CC1` [TCMDC-132222] was tested. Which “% Inhibition” value did it give?
The value was 88.17%.

How did the “% Inhibition” value turn out when `OC(c1ccccc1)C1CN(Cc2ccccc2)CCC1(O)c1ccccc1` (stereo not drawn) [TCMDC-125518] was run?
Its value is -9.589%.

Which “% Inhibition” value does the source give for `CCOc1cc(C)ccc1C1CCN(CCCCNC(=O)c2nc(-c3ccc(C(F)(F)F)cc3)[nH]c2C)CC1` [TCMDC-138585] here?
Its value is -10.92%.

How did the “% Inhibition” value turn out when `c1ccc(Oc2cccc(Nc3ccnc4ccccc34)c2)cc1` [TCMDC-137251] was run?
The value was 14.27%.

How did the “% Inhibition” value turn out when `CN1CCCN(Cc2cccc(-c3cccc(NC(=O)c4ccc(C#N)cc4)c3)c2)CC1` [TCMDC-132655] was run?
Its value is 11.69%.

How did the “% Inhibition” value turn out when `Nc1c(Cl)cc(C(O)CNCCCCCOCCCc2ccc3ncccc3c2)cc1Cl` (stereo not drawn) [TCMDC-132087] was run?
The value was 57.03%.

Which “% Inhibition” value does the source give for `CC(C)Cn1c(Sc2ccc(C#N)c([N+](=O)[O-])c2)nnc1-c1ccccc1Cl` [TCMDC-135609] here?
Its value is 54.29%.

Which “% Inhibition” value does the source give for `CCOC(=O)c1ccc(N(CCCN(CCCN(c2ccc(C(=O)OCC)cc2)S(=O)(=O)c2ccc(C)cc2)CCc2ccc(O)cc2)S(=O)(=O)c2ccc(C)cc2)cc1` [TCMDC-137351] here?
The value was 57.74%.

Source: article PMC4552634, “A New Set of Chemical Starting Points with Plasmodium falciparum Transmission-Blocking Potential for Antimalarial Drug Discovery” (PLoS ONE, 2015)
